The target in the test is CSE1L. The test can be described thus: pooled miR-30 sensor sort-seq; sequence = guide strand. The following applies: shRNA.
The sequence TTGACCTACAGGATCATGCTCT registered a sensor-assay potency score (higher = more potent) of 0.379.
The value for TAAGATTTCAGTAAACACCAAA was -0.574.
Take TTCATCTTCAACAATTCTCCAG: the sensor-assay potency score (higher = more potent) is -0.255.
The result for TCATCTTCAACAATTCTCCAGT reads -0.0113.
The result for TAGAAGATAAAAACCTTGGTGG reads 0.264; that for TAATATATTTGATACCGTCAGC, -0.712; that for TTCTGTGGAAAATCTTCTCTGC, 0.43.
TTGGGTTCTTACTAACAGCTAA had a sensor-assay potency score (higher = more potent) of -0.417.
TTGACTTAAATTCATGACGGTA showed a sensor-assay potency score (higher = more potent) of -0.629.
As to TAGCAGAATCTCAACAAACGGT, the sensor-assay potency score (higher = more potent) is -0.43.
The result for TTGTGTAATTCCATGCTTCTGT reads -0.12; that for TTAATCAAGAGAGGAATCGAGA, -0.818; that for TAAGTATGAACAACAATACTTT, -0.402.
The result for TTAGCTTTGCAAGTTATTCTTA reads 0.362; that for TAACAGCTAATAGCTTCTGTGT, -1.13; that for TTATGGATAAACATATTGCTTC, -0.779.
The value for TTTTAAATAATGAATGTGCTGT was 0.306; that for TACATTTCCAGATACCTTCTGA was -0.0308; that for AAAACTTGCATAATCCTCGTAC was 0.387.
Turning to TTGAATTGCATTACTTACCAAC, the sensor-assay potency score (higher = more potent) is -0.851.
The value for TATATTGGTCAACTGATTCAGG was -0.381.
Sequence TATTGCTTCAAACATGTAGTGA registered a sensor-assay potency score (higher = more potent) of -0.339.

Source of the values: the OligoGym collection.
Further: reference of the scale not given here.
